HT1080-NT tox – kills 2HG-producing HT-1080-NT fibrosarcoma cells; HT-1080-NT fibrosarcoma viability, CellTiter-Glo ATP luminescence, 48 h; Potency, µM (titrated, usually from 46.1 µM), inactives show top-dose activity, negative = less viability, actives largely listed as cytotoxic; 360,000 tested, 1.6% active; AID 686970;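 note: NT is the 2HG producing partner of a matched IDH1 knockdown line; 0% = DMSO-treated cells and -100% = media-only wells without cells; nearly all actives have a fitted effect of over 55% in size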
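Toxicity toward the 2HG-producing NT line was scored as %Activity, normalised to DMSO and no-cell wells, from CellTiter-Glo luminescence after 48 hours' treatment.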
DT40 TDP1 CPT – DT40-hTDP1 cell growth loss with CPT | AID 686979 | Potency, µM (doses to about 46.2 µM), for inactives: at the highest dose activity change, negative = growth inhibition, usual class: inhibitors | chicken DT40 Tdp1-/-;hTDP1 cells + 20 nM CPT, ATP luminescence, 48 h | 420,000 tested, 12% active; note: nearly all actives have a fitted effect of over 55% in size
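Cell growth measured by CellTiter-Glo luminescence after a minimum 48 h, 37 C compound exposure with 20 nM CPT in Tdp1-knockout DT40 cells stably expressing hTDP1, seeded 400/well; qHTS titration format.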
KB-V1 cytotox – kills drug-selected multidrug resistant KB-V1 cells | KB-V1 MDR cells viability, CellTiter-Glo, 72 h | Potency, µM (titrated, usually from 46.1 µM), usual class: cytotoxic | 400,000 tested, 3.4% active | AID 1347076; note: nearly all actives have a fitted effect of over 60% in size
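Compound-treated KB-V1 multidrug-resistant cells, 72 h, 37 degrees C; viability by CellTiter-Glo. Fitted qHTS curves give the values.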
KB-3-1 cytotox – kills parental KB-3-1 adenocarcinoma cells; KB-3-1 viability, CellTiter-Glo ATP luminescence, 72 h; Potency, µM (top dose mostly 46.1 µM), most hits filed as cytotoxic; 400,000 tested, 1.4% active; note: nearly all actives have a fitted effect of over 60% in size
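Parental KB-3-1 adenocarcinoma cells in phenol-red-free DMEM with 10% FBS were pin-treated with compounds at several concentrations, incubated 72 h at 37 °C, and viability read by CellTiter-Glo luminescence; concentration-effect curves were fitted after normalization.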
TDP1 cell noCPT – qHTS for Inhibitors of human tyrosyl-DNA phosphodiesterase 1 (TDP1): qHTS in cells in absence of CPT; 420,000 tested, 15% active; Potency, µM (series often up to 46.2 µM), for the others: top-dose activity change, negative = growth inhibition, hits mostly inhibitors; DT40 Tdp1-/- hTDP1 cells, no CPT, ATP luminescence, 48 h; note: nearly all actives have a fitted effect of over 55% in size
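DT40 Tdp1-/-;hTDP1 cells, no CPT (DMSO vehicle only), 400 cells/well; compounds pin-transferred; ≥48 hr, 37 °C; CellTiter-Glo 30 min RT dark, luminescence read.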
HT1080 IDH1KD tx – toxicity to HT-1080 IDH1 knockdown cells (counter line) | HT-1080 IDH1 knockdown viability, ATP luminescence, 48 h | Potency, µM (titrated, usually from 46.1 µM), without a hit: at the highest dose activity, negative = toxicity, usual class: cytotoxic | 360,000 tested, 2% active;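 note: 0% = DMSO wells and -100% = cell-free medium wells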
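IDH1KD HT-1080 cells, 750/well, RPMI + 5% FBS; compound pinned after 2 h settling; 48 h, 37 °C; CellTiter-Glo luminescence; % activity normalised to DMSO and no-cell wells; curves fitted, classed by r2 and efficacy.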
Active calls of the source: *; i = inactive; ? = inconclusive; nt = no result given; [ ] = remark or other dose. The list is not random: actives were taken first. Their share in the collection is about 19%. Calls come from the whole dose curve; as a rule, active = well fitted curve in the direction sought with a large enough effect; inconclusive = small, poorly fitted or top-dose-only effect, or another doubt; inactive = no such curve, though single readings can be large; an effect the other way counts as inactive or inconclusive. Unless noted, % is set by controls: 0 for no effect and ±100 for the full control effect; potency is the fitted concentration of half-maximal effect.

SMILES | HT1080-NT tox | DT40 TDP1 CPT | KB-V1 cytotox | KB-3-1 cytotox | TDP1 cell noCPT | HT1080 IDH1KD tx
Cc1nn2c(=O)cc(COC(=O)c3ccccc3NC(=O)C3CCCCC3)nc2s1 | nt | 7% | nt | nt | 1% | nt
CC1CCc2nc(NC(=O)CN3CCN(Cc4ccc5c(c4)OCO5)CC3)sc2C1 (stereo not drawn) | ? | 18µM* | i | ? | 16µM* | ?
Cc1nc2c(C(=O)NCCc3ccccc3)cnn2c(C)c1Cc1c(F)cccc1Cl | nt | 15µM* | i | i | 16µM* | nt
COc1ccc(CCn2c(=N)c(C(=O)NC3CCCC3)cc3c(=O)n4ccccc4nc32)cc1OC | 9% | 0.73µM* | i | ? | 0.65µM* | 2%
COCC(=O)N/N=C/c1ccc(Sc2nc3ccccc3s2)o1 | -7% | -19% | i | i | ? | -5%
O=c1c2c(nc3c(-c4cccc(Br)c4)c[nH]n13)CCCC2 | -10% | 16µM* | i | i | -103% | -13%
COc1ccccc1C(=O)NCCC(=O)N1CCN(c2cccc(C(F)(F)F)c2)CC1 | -3% | 16µM* | i | i | ? | 1%
O=C(O)c1ccccc1C(=O)Nc1ccccc1 | 10% | 2% | i | i | -2% | 1%
COc1ccc(C(=O)N(C)c2ccccc2C(=O)NCCc2ccccc2)cc1 | -17% | 4.1µM* | 5.8µM* | 2.9µM* | 2.9µM* | ?
Nc1ncnc2c1ncn2[C@@H]1O[C@H](CNC(=O)[C@@H]2CCCN2S(=O)(=O)c2ccc(F)cc2)[C@@H](O)[C@H]1O | 7% | -12% | i | i | -5% | 0%
COC(=O)[C@]12CCCCC=C1N(Cc1cccc3ccccc13)C(=O)[C@H](CC(=O)NCc1cccc(C(F)(F)F)c1)C2 | ? | ? | 9.2µM* | ? | ? | ?
O=C(Cc1c(F)cccc1Cl)Nc1cc(S(=O)(=O)N2CCCCC2)ccc1N1CCOCC1 | -12% | ? | i | ? | 16µM* | -3%
CCc1ccc(C(=O)NNC(=O)c2ccc(=O)n(C)n2)cc1 | 0% | -9% | i | i | 0% | 7%
Cc1nc2ncnn2c(C)c1CCC(=O)NCCCN1CCN(c2cccc(Cl)c2)CC1 | 0% | 3% | i | i | -13% | 12%
COc1ccc(N(CC(=O)NCCc2cccc(C)c2)S(=O)(=O)c2c(C)noc2C)cc1 | -15% | ? | i | i | 18µM* | 3%
CC(=O)N1N=C(c2ccc(Cl)cc2)CC1c1ccc([N+](=O)[O-])cc1 (stereo not drawn) | 1% | ? | i | i | ? | 6%
O=C1OC(c2cccc([N+](=O)[O-])c2)C2(CCCC2)C(=O)C12CCCCC2 (stereo not drawn) | ? | 23µM* | ? | i | ? | 16µM*
CC1CCc2onc(C(=O)O)c2C1 (stereo not drawn) | 2% | 4% | i | i | 1% | 11%
CCOc1ccc(CC(=O)NCc2ccc3c(c2)CCN3C(=O)c2ccc(F)cc2)cc1OCC | nt | ? | ? | i | ? | nt
Cc1cc(=O)[nH]c2nnc(SCCC(C)C)n12 | nt | 8% | nt | nt | -10% | nt
CCOC(=O)c1ccc2c(c1)N(Cc1ccccc1C)C(=O)c1ccccc1S2=O (stereo not drawn) | 10% | 14µM* | ? | i | ? | 20%
COC(=O)C[C@H]1CC[C@@H](NC(=O)Nc2ccc(C(F)(F)F)cc2)[C@@H](CO)O1 | 12% | 22% | i | i | 1% | 8%
CCc1ccc(S(=O)(=O)c2nnn3c2nc(N(C)Cc2ccccc2)c2cc(Cl)ccc23)cc1 | nt | -3% | ? | i | -7% | nt
CC(C)[C@H](N)c1nnc2n1N=C(c1ccc(Cl)cc1)CS2 | 3% | -7% | i | i | 0% | 0%
CC(C)n1nnnc1SCC(=O)N1CCN(Cc2ccc3c(c2)OCCO3)CC1 | 2% | -2% | i | i | -9% | -5%
SMILES | HT1080-NT tox | DT40 TDP1 CPT | KB-V1 cytotox | KB-3-1 cytotox | TDP1 cell noCPT | HT1080 IDH1KD tx
CC(C)(C)c1ccc(C(=O)Nc2nnc(C3=COCCO3)o2)cc1 | -3% | 13µM* | ? | ? | 16µM* | -20%
O=C(c1ccc2c(c1)N(Cc1ccc(F)cc1)C(=O)c1ccccc1S2=O)N1CCC(Cc2ccccc2)CC1 (stereo not drawn) | nt | 16µM* | ? | ? | 15µM* | nt
C=CCn1c(O)c(N=NC(=S)Nc2cccc(C)c2)c2ccccc21 | -6% | 2.1µM* | 2.9µM* | ? | 1.8µM* | ?
CC(=O)N1c2ccc(S(=O)(=O)N3CCCCCC3)cc2CC1C(=O)NCc1cccc(C)c1 (stereo not drawn) | nt | ? | i | i | -17% | nt
CCc1cccc(NC(=O)CCc2c(C)nc3c(c2C)c(=O)n(C)c(=O)n3C)c1 | nt | 23µM* | i | i | ? | nt
O=C(NCCC1=CCCCC1)C1CCN(C(=O)N2CCOc3ccccc32)CC1 | nt | ? | i | i | ? | nt
COc1ccc(CCNC(=O)CCCn2c(=O)c3ccccc3n(CC(=O)Nc3ccc(C)cc3Cl)c2=O)cc1OC | nt | ? | i | i | ? | nt
CC(C)CN(CCNC(=O)c1cc(-c2ccc(Cl)s2)nc2ccccc12)CC(C)C | nt | -2% | i | i | -16% | nt
COc1c(F)cccc1C1=CC(=O)C[C@H](c2ccc(F)cc2)C1 | 2% | -28% | i | i | -6% | 7%
CCn1c(Cc2cccc3ccccc23)nnc1SCC(=O)Nc1nccs1 | -10% | ? | 18µM* | i | ? | 3%[9.24 µM]
NC(=O)CC(NC(=O)c1ccc(Br)cc1)c1ccc(N2CCN(c3ccccc3)CC2)c([N+](=O)[O-])c1 (stereo not drawn) | 5% | ? | i | i | ? | 0%
COc1cccc(N2C(=O)C(CC(=O)Nc3ccccc3)N(C3CCCCC3)C2=O)c1 (stereo not drawn) | 5% | -8% | ? | i | -25% | 0%
O=C1CN(C(=O)CSc2nnnn2-c2ccc(Cl)cc2)c2ccccc2N1 | 5% | -12% | 16µM* | i | -27% | 2%
CCOC(=O)c1cccc(NS(=O)(=O)c2ccc(-c3coc(C)n3)cc2)c1 | nt | 1% | i | i | ? | nt
CC(C)(C)C1=C(C#N)C(c2ccncc2)C(C#N)=C(N)O1 (stereo not drawn) | -2% | 18µM* | i | i | 29µM* | -3%
COc1ccc(NC(=O)C2(C)CCN2C(=O)c2ccccc2CCc2ccccc2)cc1OC (stereo not drawn) | -15% | 15µM* | ? | i | 9.2µM* | -18%
O=C(Nc1ccc2c(c1)CN(C(=O)Nc1ccc(F)cc1)CC2)c1ccccn1 | -18% | 5.8µM* | ? | ? | 4.1µM* | ?
Cc1ccc(S(=O)(=O)c2ncccc2N)cc1 | 1% | 11% | i | i | 3% | -2%
